# From PubChem BioAssay (NCATS)
# Several values for one entry are separate records, joined by “and”; a condition that tells them apart may be missing. Equal entries are not always repeated. Inconclusive results are not listed. Values without a mark were called inactive. Activity calls are given as the source filed them. The call rests on the fitted dose curve; in most records, active means well fitted inhibition curve with a large enough effect; inconclusive means small, poorly fitted or top-dose-only effect; inactive means flat fitted curve, though single readings scatter. Positions of bridges follow the written chain, without caps; N, C: chain ends. Non-standard residues stand in square brackets, D forms with d. Residues, ends and D or L forms follow the SMILES beside them. ξ: configuration not given here. *: point of attachment. Octanoyl(6-Me) = CCC(C)CCCCC(=O)*; ξThr(3R) = C[C@@H](O)C(N)C(=O)O; dDab = NCC[C@@H](N)C(=O)O; Dab = NCC[C@H](N)C(=O)O
# Experiments:
# CRL-7250 = normal cell line; test: Cytotoxic Profiling of Annotated Libraries Using Quantitative High-Throughput Screening (AID 1296008); details: Five cell lines viability, CellTiter-Glo ATP luminescence, 48-72 h; max response: active compounds read low; further: potency means the concentration at half of the fitted maximal effect; on max response: on the % scale 0 is the no-effect control and ±100 the full control effect
# In short: (§1)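 Cytotoxicity was measured as CellTiter-Glo ATP luminescence, read after 10 min at room temperature. Compound treatment of the cells lasted 48 or 72 hr at 37 degrees Celsius in a qHTS format.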
# HaCat [1] = test: as above; details: Five cell lines viability, CellTiter-Glo ATP luminescence, 48-72 h; max response: active compounds read low
# In short: as §1
# KB-3-1 = test: as above; details: Five cell lines viability, CellTiter-Glo ATP luminescence, 48-72 h; max response: active compounds read low
# In short: as §1
# NIH3T3 = test: as above; details: Five cell lines viability, CellTiter-Glo ATP luminescence, 48-72 h; max response: active compounds read low
# In short: as §1
# HACAT [2] = test: qHTS assay to identify novel small-molecules to repurpose for Merkel cell carcinoma treatment (AID 1296009); details: MCC and control cell lines, CellTiter-Glo viability, 72 h; at 44.8 µM (top of the series) unless noted; further: potency means the concentration at half of the fitted maximal effect
# In short: (§2)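 72 hr, 37 degree celsius; NPC 8-pt / MIPE 11-pt dose response; compound pinned in DMSO; CellTiter-Glo, 10 min RT, luminescence; normalized to no-cell and DMSO controls.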
# MCC-13 = test: as above; details: MCC and control cell lines, CellTiter-Glo viability, 72 h; series mostly up to 46 µM
# In short: as §2
# TAB165 = test: qHTS profiling for inhibitors of Plasmodium falciparum proliferation (AID 504749);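 further: 0% = DMSO vehicle and full inhibition = artemisinin control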; details: P. falciparum in erythrocytes, SYBR Green DNA, 72 h; series mostly up to 28.7 µM
# In short: (§3)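 Infected RBCs, 0.3% parasitemia/2.5% Hct final; cpd 72 h, 37 C, 5% CO2; lysis buffer with saponin/triton/SYBR Green I, o/n RT dark; FI 485/535; norm. to artemisinin (0.29 uM) and DMSO.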
# W2 = test: as above; details: P. falciparum in erythrocytes, SYBR Green DNA, 72 h; series mostly up to 28.7 µM
# In short: as §3
# HEK293T = test: qHTS assay to identify novel small-molecules to repurpose for Merkel cell carcinoma treatment (AID 1296009); details: MCC and control cell lines, CellTiter-Glo viability, 72 h; series mostly up to 44.8 µM; further: potency means the concentration at half of the fitted maximal effect
# In short: as §2
# Further: nearly all actives have a fitted effect of over 60% in size.
structure (smiles),measurement,setting,value
c1ccc2c(Oc3nc(Nc4ccc(N5CCOCC5)cc4)c4ncn(C5CCCCC5)c4n3)cccc2c1,max response,CRL-7250,-3.84% and 0.807%
same,outcome,HaCat [1],inactive
same,max response,KB-3-1,8.53%
same,max response,NIH3T3,1.5% and -0.0324%
same,outcome,HACAT [2],inactive
same,Potency,MCC-13,inactive
O=C(C[C@@H]1CC=CCCC(=O)O[C@H](c2ccccc2)CNC1=O)NCc1ccc(Cl)cc1,outcome,CRL-7250,inactive
same,outcome,HaCat [1],inactive
same,outcome,KB-3-1,inactive
same,max response,NIH3T3,-2.63%
same,outcome,HACAT [2],inactive
same,Potency,MCC-13,inactive
Cc1ccccc1C(=O)Nc1ccc(C(=O)N2CCCC(O)c3cc(Cl)ccc32)c(C)c1 (configuration not stated),max response,CRL-7250,-23.5%
same,max response,HaCat [1],1.52%
same,outcome,KB-3-1,inactive
same,max response,NIH3T3,-21%
same,Potency,MCC-13,inactive
COc1cccc2c1C(=O)c1c(O)c3c(c(O)c1C2=O)C[C@@](O)(C(=O)CO)C[C@@H]3O[C@H]1C[C@H](N)[C@@H](O)[C@H](C)O1,Potency,CRL-7250,1180 nM (active)
same,Potency,HaCat [1],372 nM (active)
same,Potency,KB-3-1,743 nM (active)
same,Potency,NIH3T3,235 nM (active)
same,Potency,MCC-13,5900 nM (active)
COc1ccc2c(c1OC)C(=O)OC2[C@H]1c2c(cc3c(c2OC)OCO3)CCN1C (some centres not stated),Potency,TAB165,inactive
same,Potency,W2,inactive
same,Potency,CRL-7250,833 nM (active)
same,Potency,HaCat [1],10500 nM (active)
same,Potency,KB-3-1,118 nM (active)
same,Potency,NIH3T3,1050 nM (active)
same,Potency,MCC-13,2960 nM (active)
OCc1ccccc1O[C@@H]1O[C@H](CO)[C@H](O)[C@H](O)[C@H]1O,max response,CRL-7250,-20.8%
same,max response,HaCat [1],-10.2%
same,outcome,KB-3-1,inactive
same,outcome,NIH3T3,inactive
same,Potency,MCC-13,inactive
COc1cc(C)c(C=CC(C)=CC=CC(C)=CC(=O)O)c(C)c1C,max response,CRL-7250,-4.27%
same,outcome,HaCat [1],inactive
same,outcome,KB-3-1,inactive
same,max response,NIH3T3,-4.41%
same,outcome,HACAT [2],inactive
same,Potency,MCC-13,inactive
COC1=C(OC)C(=O)C(CC=C(C)CCC=C(C)CCC=C(C)CCC=C(C)CCC=C(C)CCC=C(C)CCC=C(C)CCC=C(C)CCC=C(C)CCC=C(C)C)=C(C)C1=O,outcome,CRL-7250,inactive
same,max response,HaCat [1],-8.05%
same,max response,KB-3-1,-1.17%
same,max response,NIH3T3,4.96%
same,Potency,MCC-13,inactive
CC(=O)O[C@H]1C[C@@H]2CC[C@H]3[C@H]4C[C@H]([N+]5(C)CCCCC5)[C@@H](OC(C)=O)[C@@]4(C)CC[C@@H]3[C@@]2(C)C[C@H]1N1CCCCC1,max response,CRL-7250,-4.19%
same,max response,HaCat [1],-11.8%
same,max response,KB-3-1,2.79%
same,max response,NIH3T3,4.95%
same,Potency,MCC-13,inactive
CC(=O)SCC(Cc1ccccc1)C(=O)NCC(=O)OCc1ccccc1 (configuration not stated),max response,CRL-7250,-7.71%
same,outcome,HaCat [1],inactive
same,max response,KB-3-1,3.33%
same,max response,NIH3T3,-4.22%
same,outcome,HACAT [2],inactive
same,Potency,MCC-13,inactive
CCC(C)CCCCC(=O)N[C@@H](CCN)C(=O)NC(C(=O)N[C@H](CCN)C(=O)N[C@@H]1CCNC(=O)C([C@@H](C)O)NC(=O)[C@@H](CCN)NC(=O)[C@@H](CCN)NC(=O)[C@@H](CC(C)C)NC(=O)[C@H](Cc2ccccc2)NC(=O)[C@H](CCN)NC1=O)[C@@H](C)O (stereo partly drawn) ({Octanoyl(6-Me)}-[Dab][ξThr(3R)][dDab][dDab][Dab]F[dL][dDab][dDab][ξThr(3R)]; lactam 4-C),outcome,CRL-7250,inactive
same,max response,HaCat [1],0.455%
same,max response,KB-3-1,0.786%
same,outcome,NIH3T3,inactive
same,Potency,HEK293T,inactive
same,Potency,MCC-13,inactive
Nc1ccn(C2CO[C@H](CO)O2)c(=O)n1 (some centres not stated),max response,CRL-7250,-10.6%
same,max response,HaCat [1],1.07%
same,max response,KB-3-1,6.69%
same,max response,NIH3T3,-8.89%
same,Potency,MCC-13,inactive
O=C(C=CC=Cc1ccc2c(c1)OCO2)N1CCCCC1,max response,CRL-7250,-3.96%
same,max response,HaCat [1],-2.24%
same,max response,KB-3-1,-6.15%
same,outcome,NIH3T3,inactive
same,Potency,MCC-13,inactive
CC(C)C[C@H](NC(=O)[C@@H](NC(=O)c1cccc(-c2ccccc2)n1)[C@@H](C)O)B(O)O,Potency,CRL-7250,92 nM (active)
same,Potency,HaCat [1],526 nM (active) and 580 nM (active)
same,Potency,KB-3-1,187 nM (active) and 184 nM (active)
same,Potency,NIH3T3,118 nM (active) and 116 nM (active)
same,Potency,MCC-13,264 nM (active)
C[C@H](NC(=O)[C@@H](O)c1cc(F)cc(F)c1)C(=O)N[C@@H]1C(=O)N(C)c2ccccc2-c2ccccc21,max response,CRL-7250,-10.4%
same,max response,HaCat [1],-6.76%
same,max response,KB-3-1,-9.73%
same,max response,NIH3T3,-4.85%
same,Potency,MCC-13,inactive
O=C1c2cccc(O)c2C(=O)c2c(O)cc(CO)cc21,max response,CRL-7250,-9.37%
same,max response,HaCat [1],-18.1%
same,max response,KB-3-1,-6.13%
same,max response,NIH3T3,-5.61%
same,Potency,MCC-13,inactive
C=C[C@@H]1CN2CCC1C[C@H]2[C@H](O)c1ccnc2ccc(OC)cc12 (some centres not stated),max response,CRL-7250,3.01%
same,max response,HaCat [1],-13.1%
same,max response,KB-3-1,-2.72%
same,max response,NIH3T3,3.02%
same,Potency,MCC-13,inactive
